According to PubChem BioAssay (NCATS):
Where “and” joins values, the source holds several entries; their conditions need not be identical. Equal entries are not always repeated. Inconclusive results are not listed. Calls of active or inactive are those of the source. Unless noted, calls follow the shape of the dose curve; as a rule, active = well fitted curve in the direction sought with a large enough effect; inconclusive = small, poorly fitted or top-dose-only effect, or another doubt; inactive = no such curve, though single readings can be large; an effect the other way counts as inactive or inconclusive.

Assays:
[1] = tested on: Zika virus NS2B-NS3 protease (unlinked complex); test: Primary screen GU Rhodamine qHTS for Zika virus inhibitors: Unlinked NS2B-NS3 protease assay (AID 1347159); also: % is scaled to controls: 0 for no effect and ±100 for the full control effect; nearly all actives have a fitted effect of over 60% in size
Procedure, shortened: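 A qHTS format was used, with compound concentrations ranging up to 114 microM. Each compound was preincubated with 25 nM NS2B-NS3 protease, and the substrate was then added at 1.5 microM. Curves were fitted with a 4-parameter Hill model.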

[2] = tested on: Zika virus NS2B-NS3 protease (linked construct); test: Primary screen NINDS Rhodamine qHTS for Zika virus inhibitors (AID 1347160); also: nearly all actives have a fitted effect of over 55% in size
Procedure, shortened: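 Kinetic fluorescence (Ex 480 nm, Em 540 nm) over 15 min with 1.5 microM Rhodamine110 peptide and 25 nM linked protease.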

[3] = target: Calcium and integrin-binding protein 1 (Homo sapiens) (UniProt Q99828); test: Primary qHTS for Identification of Calcium Integrin Binding Protein 1 (CIB1) Competitor (AID 1508620);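 also: GST tagged CIB1 binding a fluorescein labelled alphaIIb integrin peptide tracer; top concentration of the series differs between compounds; % is scaled to controls: 0 for no effect and ±100 for the full control effect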
Chain of Calcium and integrin-binding protein 1 (Homo sapiens) (Q99828 whole entry, looked up): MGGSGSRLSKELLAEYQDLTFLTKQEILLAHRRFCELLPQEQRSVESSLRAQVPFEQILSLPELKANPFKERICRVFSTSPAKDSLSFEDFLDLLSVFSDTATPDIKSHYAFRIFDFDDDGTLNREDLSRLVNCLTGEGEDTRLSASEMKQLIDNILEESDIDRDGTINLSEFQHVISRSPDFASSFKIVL
Procedure, shortened: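 Fluorescence polarization competition: GST-tagged CIB1 (1 uM final) preincubated with compound 15 min at room temperature, then FITC-labelled alphaIIb peptide (100 nM final) added. After 15 min at room temperature, polarization read at Ex 480/Em 540.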

[4] = Primary qHTS for inhibitors of nuclear receptor binding SET domain protein 2 (NSD2) in an isogenic RCH-ACV NSD2 p.E1099K mutant (9B) (AID 1645876); also: nearly all actives have a fitted effect of over 70% in size; also: potency is read from the fitted curve at half-maximal effect
[5] = Primary qHTS for inhibitors of nuclear receptor binding SET domain protein 2 (NSD2) in an RCH-ACV wild type WT cells (2C) (AID 1645877); also: nearly all actives have a fitted effect of over 70% in size; also: potency is read from the fitted curve at half-maximal effect
[6] = target: Luciferin 4-monooxygenase (Photinus pyralis) (UniProt P08659); test: Primary firefly luciferase (FLuc) qHTS assay for identification of artifact compounds. (AID 1845220); also: nearly all actives have a fitted effect of over 60% in size
Procedure, shortened: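 Titrated compounds were incubated 15 min at RT, protected from light, with luciferin and ATP at 10 uM; reaction started with 10 nM FLuc, luminescence imaged at 5 min, and concentration-response fitted by Hill equation.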

[7] = Primary fluorescence-based thiol-reactive (MSTI) qHTS assay for identification of artifact compounds. (AID 1845221); also: nearly all actives have a fitted effect of over 65% in size; also: potency is read from the fitted curve at half-maximal effect
Procedure, shortened: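 A multi-concentration qHTS design tested compounds against 4 uM MSTI, pH 7.4 phosphate-buffered saline. Plates were protected from light for 1 h at room temperature before imaging fluorescence.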

[8] = tested on: Nanoluciferase (engineered Oplophorus gracilirostris luciferase); test: Primary Nanoluciferase (NLuc) qHTS assay for identification of artifact compounds. (AID 1845222); also: potency is read from the fitted curve at half-maximal effect
Procedure, shortened: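 qHTS format, against NLuc in S16 cell-conditioned medium. Nano-Glo substrate 1:100 was added after 15 min at room temperature. Luminescence was taken after a further 5 min.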

C33A = test: Primary qHTS to identify gynecologic anti-cancer compounds using libraries of approved drugs and bioactive compounds (AID 1345084); settings: Gynecologic cancer cell panel viability, ATPlite luminescence, 48 h; series mostly up to 57.5 µM; also: nearly all actives have a fitted effect of over 55% in size; also: potency is read from the fitted curve at half-maximal effect
Procedure, shortened: (§1)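 ATP-based viability (ATPlite), 1,000 cells/well, 16 h pre-incubation, 48 h compound at 37 C, 5% CO2, 15 min RT before read.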

CASKI = test: as above; settings: Gynecologic cancer cell panel viability, ATPlite luminescence, 48 h; series mostly up to 57.5 µM
Procedure, shortened: as §1

Es-2 = test: as above; settings: Gynecologic cancer cell panel viability, ATPlite luminescence, 48 h; series mostly up to 57.5 µM
Procedure, shortened: as §1

HeLa = test: as above; settings: Gynecologic cancer cell panel viability, ATPlite luminescence, 48 h; series mostly up to 57.5 µM
Procedure, shortened: as §1

Hek293T = test: as above; settings: Gynecologic cancer cell panel viability, ATPlite luminescence, 48 h, control line for the selectivity index; series mostly up to 57.5 µM
Procedure, shortened: as §1

JEG-3 = test: as above; settings: Gynecologic cancer cell panel viability, ATPlite luminescence, 48 h; series mostly up to 57.5 µM
Procedure, shortened: as §1

OV90 = test: as above; settings: Gynecologic cancer cell panel viability, ATPlite luminescence, 48 h; series mostly up to 57.5 µM
Procedure, shortened: as §1

Tov112D = test: as above; settings: Gynecologic cancer cell panel viability, ATPlite luminescence, 48 h; series mostly up to 57.5 µM
Procedure, shortened: as §1

[9] = P-glycoprotein substrates identified in KB-8-5-11 adenocarcinoma cell line, qHTS therapeutic library screen (AID 1346987); also: nearly all actives have a fitted effect of over 65% in size; also: potency is read from the fitted curve at half-maximal effect
Procedure, shortened: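 P-gp-mediated resistance screen: KB-8-5-11 cells treated 72 h with compounds in dose-response. CellTiter-Glo viability.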

[10] = target: Glutathione peroxidase 1 (Homo sapiens) (UniProt P07203); test: Primary qHTS Assay for Inhibitors of Recombinant Selenoprotein Glutathione Peroxidase 1 (GPX1) (AID 1845191); also: nearly all actives have a fitted effect of over 65% in size
Chain of Glutathione peroxidase 1 (Homo sapiens) (P07203 whole entry, looked up): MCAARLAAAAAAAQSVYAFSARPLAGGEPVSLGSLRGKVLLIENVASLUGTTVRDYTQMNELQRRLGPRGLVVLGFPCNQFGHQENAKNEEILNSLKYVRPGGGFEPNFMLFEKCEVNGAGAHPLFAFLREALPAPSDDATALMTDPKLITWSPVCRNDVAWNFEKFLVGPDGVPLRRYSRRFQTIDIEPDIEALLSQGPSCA
Procedure, shortened: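 GR-coupled assay: compounds preincubated 30 min at room temperature with GPX1, then reaction started with CHP; final 10 nM GPX1, 1 mM GSH, 0.5 mM CHP, 0.5 mM NADPH, 100 nM GR, 0.01% BSA, pH 7.5 Tris buffer. NADPH fluorescence (340/450 nm) read at 0 and 15 min.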

[11] = target: Phospholipid hydroperoxide glutathione peroxidase GPX4 (Homo sapiens) (UniProt P36969); test: Primary qHTS Assay for Inhibitors of Recombinant Selenoprotein Glutathione Peroxidase 4 (GPX4) (AID 1845192); settings: outcome: dose series up to 50 µM unless noted; also: nearly all actives have a fitted effect of over 65% in size
Chain of Phospholipid hydroperoxide glutathione peroxidase GPX4 (Homo sapiens) (P36969 whole entry, looked up): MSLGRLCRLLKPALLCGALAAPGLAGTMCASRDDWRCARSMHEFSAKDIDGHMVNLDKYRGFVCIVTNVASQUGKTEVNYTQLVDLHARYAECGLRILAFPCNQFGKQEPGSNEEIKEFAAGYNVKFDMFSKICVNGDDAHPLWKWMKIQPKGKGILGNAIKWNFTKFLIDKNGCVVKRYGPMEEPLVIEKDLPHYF
Procedure, shortened: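 GR-coupled assay: recombinant GPX4 preincubated 30 min with compound at room temperature; final 200 nM GPX4, 1 mM GSH, 0.5 mM cumene hydroperoxide, 0.5 mM NADPH, 100 nM GR, 0.01% BSA, pH 7.5 Tris. NADPH fluorescence (340/450 nm) read at 0 and 15 min.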

[12] = qHTS drug screen for cell cycle checkpoint inhibitors in PARPi-resistant BRCA-mutant ovarian cancer cell lines. (AID 1963452; calls by dose curve); settings: PEO1/OlaR viability, CellTiter-Glo luminescence, 96 h, stronger effect = lower value
Procedure, shortened: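 PEO1, PEO4 and PEO1/OlaR ovarian cancer cells, 600 per well, exposed 96 h at 37C to a dilution series. Viability read by CellTiter-Glo luminescence, normalized to DMSO and empty wells; activity summarized as Z-AUC.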

[13] = measured here: PEO1 parental Z-AUC

CCOC(=O)CCC(=O)O[C@H]1[C@H](O[C@@H]2[C@@H](C)[C@H](O[C@H]3C[C@@](C)(OC)[C@@H](O)[C@H](C)O3)[C@@H](C)C(=O)O[C@H](CC)[C@@](C)(O)[C@H](O)[C@@H](C)C(=O)[C@H](C)CC2(C)O)O[C@H](C)C[C@@H]1N(C)C (stereo not given in full)
inactive: Potency [1] | Potency [2] | outcome [3] | Potency [4] | Potency [5] | Potency [6] | Potency [7] | Potency [8] | Potency (C33A) | Potency (CASKI) | Potency (Es-2) | Potency (HeLa) | Potency (Hek293T) | Potency (JEG-3) | Potency (OV90) | Potency (Tov112D)

CCC(=O)Nc1cccc(Oc2nc(Nc3ccc(N4CCN(C)CC4)cc3OC)ncc2Cl)c1
active: Potency [9] 16.4 µM | Potency [4] 16.3 µM | Potency [5] 14.5 µM | Potency [7] 1.89 µM
inactive: Potency [1] | Potency [2] | outcome [3] | Potency [10] | Potency [6] | Potency [8] | Potency (C33A) | Potency (CASKI) | Potency (Es-2) | Potency (HeLa) | Potency (Hek293T) | Potency (JEG-3) | Potency (OV90) | Potency (Tov112D)

COc1ccccc1-c1c[nH]c2ncc(-c3cncc(C(=O)N(C)C)c3)cc12
inactive: Potency [1] | Potency [2] | outcome [3] | Potency [10] | Potency [11] | Potency [6] | Potency [7] | Potency [8] | Potency (C33A) | Potency (CASKI) | Potency (Es-2) | Potency (JEG-3) | Potency (OV90)

COc1cc2nc(-c3cc(F)ccc3O)nc(N[C@@H]3CNC[C@H]3C(C)(C)O)c2cc1OC
inactive: Potency [1] | Potency [2] | outcome [3] | Potency [10] | Potency [11] | Potency [6] | Potency [7] | Potency [8] | Z-AUC [12] -0.315 | Potency (C33A) | Potency (CASKI) | Potency (Es-2) | Potency (HeLa) | Potency (Hek293T) | Potency (JEG-3) | Potency (OV90) | Potency (Tov112D)
active: Potency [4] 4.59 µM and 1.48 µM | Potency [5] 4.09 µM and 1.66 µM
-0.09: Z-AUC ([12]; measured here: PEO4 Z-AUC)
-0.378: Z-AUC [12, 13]

C=C1C(=O)O[C@@H]2C[C@@H](C)[C@]34C[C@]5(C(=O)O[C@H]6CC(C)=C([C@H](C)CCCO)[C@H](OC(=O)C(C)CC)[C@H]65)[C@@H](C(C)=C3C[C@@H]12)[C@H]4OC(C)=O (stereo not given in full)
inactive: Potency [1] | Potency [2] | outcome [3] | Potency [6] | Potency [8] | Potency (C33A) | Potency (CASKI) | Potency (Es-2) | Potency (HeLa) | Potency (JEG-3) | Potency (OV90) | Potency (Tov112D)
active: Potency [9] 5.44 µM | Potency [4] 2.16 µM | Potency [5] 1.53 µM

C=C1C(=O)O[C@@H]2[C@H]1[C@H](O)C[C@]1(C)[C@@H](O)CC=C(C)[C@@H]21
active: Potency [4] 11.5 µM
inactive: Potency [1] | Potency [2] | Potency [10] | Potency [11] | Potency [6] | Potency [7] | Potency [8] | Potency (C33A) | Potency (CASKI) | Potency (Es-2) | Potency (HeLa) | Potency (Hek293T) | Potency (JEG-3) | Potency (OV90) | Potency (Tov112D)

COc1ccc(-c2nc(-c3cc(C(F)(F)F)cc(C(F)(F)F)c3)n(Cc3ccc(C(N)=O)cc3)c2-c2ccc(OC)cc2)cc1
inactive: Potency [1] | outcome [3] | Potency [4] | Potency [5] | Potency [10] | Potency [11] | Potency [6] | Potency [7] | Potency [8] | Potency (C33A) | Potency (CASKI) | Potency (Es-2) | Potency (HeLa) | Potency (JEG-3) | Potency (OV90) | Potency (Tov112D)

CN(C)C(=O)c1cc2cnc(Nc3ccc(N4CCNCC4)cn3)nc2n1C1CCCC1
active: Potency [4] 4.09 µM | Potency [5] 5.15 µM
0.759: Z-AUC [12, 13]
inactive: Potency [9] | Potency [1] | Potency [2] | outcome [3] | Potency [10] | Potency [11] | Potency [6] | Potency [8] | Z-AUC [12] 0.0269 | Potency (C33A) | Potency (CASKI) | Potency (Es-2) | Potency (HeLa) | Potency (Hek293T) | Potency (JEG-3) | Potency (OV90) | Potency (Tov112D)
0.126: Z-AUC ([12]; measured here: PEO4 Z-AUC)

CCN(CC)Cc1cccc(/C=C/c2nc3ccc(F)cc3c(=O)n2-c2ccccc2Cl)n1
active: Potency [4] 14.5 µM | Potency [5] 12.9 µM
inactive: Potency [1] | Potency [2] | outcome [3] | Potency [10] | Potency [11] | Potency [6] | Potency [7] | Potency [8] | Potency (C33A) | Potency (CASKI) | Potency (Es-2) | Potency (HeLa) | Potency (Hek293T) | Potency (JEG-3)

Cc1nc(C)c2c(n1)N(Cc1ccc(-c3ccccc3-c3nn[nH]n3)cc1)C(=O)CC2
inactive: Potency [1] | Potency [2] | outcome [3] | Potency [4] | Potency [5] | Potency [10] | Potency [11] | Potency [6] | Potency [7] | Potency (C33A) | Potency (CASKI) | Potency (Es-2) | Potency (HeLa) | Potency (Hek293T) | Potency (JEG-3) | Potency (OV90) | Potency (Tov112D)
active: Potency [8] 21.3 µM

COc1ccc2c3ccnc4ccc(=O)n(c2c1)c43
inactive: Potency [1] | Potency [2] | outcome [3] | Potency [10] | Potency [11] | Potency [6] | Potency [7] | Potency [8] | Potency (C33A) | Potency (JEG-3) | Potency (OV90)
active: Potency (HeLa) 14.1 µM

C=C(C)C(=O)O[C@H]1[C@H]2C(=C)C(=O)O[C@@H]2C[C@@H](C)[C@@H]2O[C@@H]2C(=O)[C@](C)(O)[C@@H]1OC(C)=O
active: Potency [4] 2.82 µM | Potency [5] 1.42 µM | Potency (Hek293T) 10 µM
inactive: Potency [1] | Potency [2] | outcome [3] | Potency [10] | Potency [11] | Potency [6] | Potency [8] | Potency (HeLa) | Potency (OV90) | Potency (Tov112D)
